# Laboratory results published in PubChem BioAssay (NCATS).
# Several values for one entry are separate records, joined by “and”; a condition that tells them apart may be missing. Identical values can stand only once. Unmarked numbers belong to inactive results. Inconclusive results are not listed. Where a call stands in place of a potency, no number is given. Activity calls are given as the source filed them. Unless noted, how the calls were made is not given here. Residues, ends and D or L forms follow the SMILES beside them.
# Tests used:
# [1] = Ebola virus entry assay, blue channel fluorescence
# [2] = Ebola virus entry assay, ratio channel
# [3] = qHTS Assay for Identifying Gametocytocidal Compounds (AID 743244; active means well fitted curve in the direction sought with a large enough effect; an effect the other way counts as inactive or inconclusive; further: potency means the concentration at half of the fitted maximal effect;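 on max response: actives lower the fluorescent signal which means gametocytes are killed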); settings: P. falciparum 3D7 stage III-V gametocytes, alamarBlue, 72 h; max response: hits give low values
# Procedure, shortened: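 A resazurin-based viability read-out was applied to mature P. falciparum gametocytes: 72 h compound treatment, then 24 h dye incubation, with falling fluorescence signalling gametocytocidal effect.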
# [4] = qHTS assay for small molecule agonists of the antioxidant response element (ARE) signaling pathway measured by Nrf2-dependant transcriptional activity (AID 720636; active means well fitted curve in the direction sought with a large enough effect in the repeat runs; an effect the other way counts as inactive or inconclusive); settings: ARE-luc HepG2, Nrf2 luciferase reporter, 16 h; series mostly up to 92.4 µM
# Procedure, shortened: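 Nrf2-dependent transcription read as ONE-Glo luciferase signal from ARE-luc HepG2 reporter cells after 16 hr compound treatment at 37 C, 5% CO2, in assay medium with 1% dialyzed FBS.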
# [5] = qHTS assay for small molecule agonists of the antioxidant response element (ARE) signaling pathway measured by Nrf2-dependant transcriptional activity - cell viability counter screen (AID 720653; active means well fitted curve in the direction sought with a large enough effect in the repeat runs; an effect the other way counts as inactive or inconclusive); settings: ARE-bla HepG2 viability, CellTiter-Glo ATP luminescence, 16 h; hits give low values
# Procedure, shortened: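 ARE-bla HepG2 cells (2,000/well) rested 5 hrs at 37C/5% CO2, then exposed to compounds in DMSO for 16 hrs. Viability was read in the same wells as intracellular ATP by luminescence, 30 min at room temperature after reagent addition.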
# [6] = qHTS assay for cell viability of HEK293 cells (AID 743288; active means well fitted curve in the direction sought with a large enough effect; an effect the other way counts as inactive or inconclusive; further: nearly all actives have a fitted effect of over 50% in size); settings: ATP luminescence (CellTiter-Glo), 18 h, hits give low values
# Procedure, shortened: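 Parental HEK293 cells were seeded at 2,000 cells/well, rested at least 5 h at 37 C, then exposed to compounds in DMSO for 18 h at 37 C. Viability was read as ATP-dependent luciferase luminescence after 30 min at room temperature.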
# [7] = qHTS assay for small molecule antagonists of the retinoid-related orphan receptor gamma (ROR-gamma) signaling pathway - cell viability counter screen (AID 720652; active means well fitted curve in the direction sought with a large enough effect in the repeat runs; an effect the other way counts as inactive or inconclusive;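 further: CHO reporter cells with doxycycline-induced ROR-gamma expression; compound exposure lasted 16 hr before ATP read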); settings: RORgamma reporter cell line viability counter screen; series mostly up to 92.2 µM
# Procedure, shortened: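 Cytotoxicity is quantified via intracellular ATP (CellTiter-Glo luminescence) in doxycycline-induced CHO ROR response element-luciferase reporter cells treated with compound for 16 hr at 37 C, 5% CO2.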
# [8] = qHTS for Activators of Parkin Expression: LOPAC Validation Assay (FLuc Reporter) (AID 720573; active means well fitted curve in the direction sought with a large enough effect; an effect the other way counts as inactive or inconclusive); settings: Cell line, PRKN promoter firefly luciferase reporter, vehicle wells = 0, positive control = 100%; series mostly up to 46.1 µM
# Procedure, shortened: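 Neuronal cell line stably carrying FLuc/NLuc coincidence reporter under Parkin promoter; cells plated 24 h, then compounds added in 7-point dose response for 24 h at 37 C. FLuc luminescence read; normalized to DMSO and positive control (100%).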
# [9] = target: T1, Hexokinase-4 (Homo sapiens) + Glucokinase regulatory protein (Homo sapiens) (UniProt P35557+Q14397); assay: qHTS assay for inhibitors of recombinant human GCK-GKRP interaction: Diaphorase-coupled assay (AID 743205; active means well fitted curve in the direction sought with a large enough effect; an effect the other way counts as inactive or inconclusive); settings: G6PDH/diaphorase resorufin fluorescence; series mostly up to 57.5 µM
# T1 sequence (P35557 whole entry, looked up): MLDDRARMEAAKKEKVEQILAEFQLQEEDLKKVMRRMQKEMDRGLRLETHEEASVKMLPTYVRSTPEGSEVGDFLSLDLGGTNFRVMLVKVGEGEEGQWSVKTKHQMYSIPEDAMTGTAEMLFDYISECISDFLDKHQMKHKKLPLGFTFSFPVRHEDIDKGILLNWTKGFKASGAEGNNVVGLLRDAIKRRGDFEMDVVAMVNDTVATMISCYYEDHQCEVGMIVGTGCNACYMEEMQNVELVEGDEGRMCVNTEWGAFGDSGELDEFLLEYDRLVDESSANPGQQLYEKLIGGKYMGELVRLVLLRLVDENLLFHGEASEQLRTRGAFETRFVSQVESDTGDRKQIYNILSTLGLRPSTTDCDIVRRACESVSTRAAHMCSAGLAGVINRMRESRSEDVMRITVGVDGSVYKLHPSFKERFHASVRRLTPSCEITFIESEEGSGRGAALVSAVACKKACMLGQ
# T1 sequence (Q14397 whole entry, looked up): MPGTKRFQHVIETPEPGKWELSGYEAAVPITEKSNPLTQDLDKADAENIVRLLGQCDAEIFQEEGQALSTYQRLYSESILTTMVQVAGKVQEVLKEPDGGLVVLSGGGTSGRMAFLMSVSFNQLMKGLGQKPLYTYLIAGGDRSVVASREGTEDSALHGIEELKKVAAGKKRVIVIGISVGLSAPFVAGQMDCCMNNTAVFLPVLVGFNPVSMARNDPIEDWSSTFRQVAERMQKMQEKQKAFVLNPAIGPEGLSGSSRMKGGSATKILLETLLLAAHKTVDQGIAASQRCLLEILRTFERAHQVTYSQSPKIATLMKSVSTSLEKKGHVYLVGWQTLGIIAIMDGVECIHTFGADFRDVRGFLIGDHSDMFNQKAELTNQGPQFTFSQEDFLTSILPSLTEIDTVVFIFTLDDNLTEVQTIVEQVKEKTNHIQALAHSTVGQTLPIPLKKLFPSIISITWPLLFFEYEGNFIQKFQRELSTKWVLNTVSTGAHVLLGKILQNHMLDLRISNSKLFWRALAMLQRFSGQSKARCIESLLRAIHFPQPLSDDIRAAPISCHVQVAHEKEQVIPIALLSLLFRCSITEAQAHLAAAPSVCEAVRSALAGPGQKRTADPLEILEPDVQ
# Procedure, shortened: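 GST-GCK (10 nM) with FLAG-GKRP (10 nM), 5 mM glucose and 0.4 mM ATP in pH 7.6 Hepes; compounds preincubated 20 min with substrate. G6PDH/diaphorase coupling converts resazurin to resorufin, read kinetically (ex 525/em 590 nm) for 30 min.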
# [10] = target: T1, Hexokinase-4 (Homo sapiens) + Glucokinase regulatory protein (Homo sapiens); assay: qHTS assay for inhibitors of recombinant human GCK-GKRP interaction: ADP-Glo assay (AID 743206; active means well fitted curve in the direction sought with a large enough effect; an effect the other way counts as inactive or inconclusive); settings: ADP-Glo luminescence, 60 min, 0% = vehicle-only wells with enzyme present; series mostly up to 76.9 µM
# Procedure, shortened: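 GST-GCK and FLAG-GKRP (15 nM each in the dispensed mix, with 2 uM S6P) react with 0.4 mM ATP and 5 mM glucose (final) in Hepes pH 7.6 for 60 min at room temperature. ADP is measured by ADP-Glo luminescence.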
smiles,measurement,setting,value
C[C@H]1C[C@@H]2[C@H]([C@@H](O)C[C@@]3(C)[C@H]2CC[C@]3(O)C(=O)CO)[C@@]2(C)C=CC(=O)C=C12,outcome,[1],inactive
same,outcome,[2],inactive
O=C(O)c1cccnc1,outcome,[1],inactive
same,outcome,[2],inactive
Nc1ccc(S(=O)(=O)Nc2ccnn2-c2ccccc2)cc1,outcome,[1],inactive
same,outcome,[2],inactive
COc1cc(-c2ccc(=O)[nH]n2)ccc1OC(F)F,outcome,[1],inactive
same,outcome,[2],inactive
CC(=O)c1ccc(O)c(C(N)=O)c1,outcome,[1],inactive
same,outcome,[2],inactive
NC(=O)c1ccc([N+](=O)[O-])cc1Cl,outcome,[1],inactive
same,outcome,[2],inactive
CN[C@@H]1[C@H](O)[C@H](NC)[C@H]2O[C@@]3(O)C(=O)C[C@@H](C)O[C@H]3O[C@@H]2[C@H]1O,outcome,[1],inactive
same,outcome,[2],inactive
CC(C)OP(=O)(CP(=O)(OC(C)C)OC(C)C)OC(C)C,outcome,[1],inactive
same,outcome,[2],inactive
CCCCCCCCCCCCCCCCOP(=O)([O-])OCC[N+](C)(C)C,outcome,[1],inactive
same,outcome,[2],inactive
Nc1ccc(C(=O)Oc2ccccc2)c(O)c1,outcome,[1],inactive
same,outcome,[2],inactive
C[C@@H]1C[C@H]2[C@@H]3C[C@H](F)C4=CC(=O)C=C[C@]4(C)[C@@]3(F)[C@@H](O)C[C@]2(C)[C@@]1(O)C(=O)CO,outcome,[1],inactive
same,outcome,[2],inactive
Nc1ncnc2c1ncn2[C@@H]1O[C@H](CO)[C@@H](O)[C@H]1O,outcome,[1],inactive
same,outcome,[2],inactive
Cc1cc(-n2nc3ccc(Cl)cc3n2)c(O)c(C(C)(C)C)c1,outcome,[1],inactive
same,outcome,[2],inactive
COC(=O)c1cc(Cl)ccc1OC,outcome,[1],inactive
same,outcome,[2],inactive
COc1ccc2cc([C@H](C)C(=O)O)ccc2c1,outcome,[1],inactive
same,outcome,[2],inactive
C/C=C/C=N/NC(=O)c1ccncc1,outcome,[1],inactive
same,outcome,[2],inactive
COC(=O)[C@H](Cc1ccccc1)NC(=O)[C@@H](N)CC(=O)O (H-Asp-Phe-OMe),outcome,[1],inactive
same,outcome,[2],inactive
Cc1cc2c(cc1S(N)(=O)=O)S(=O)(=O)CCC2,outcome,[1],inactive
same,outcome,[2],inactive
NC1CCN(c2nc3c(cc2F)c(=O)c(C(=O)O)cn3-c2ccc(F)cc2F)C1 (configuration not stated),outcome,[1],inactive
same,outcome,[2],inactive
COC(=O)c1ccccc1C(=O)c1ccc(OCCN2CCCCC2)cc1,AC50,[1],14.1 µM (active)
same,AC50,[2],14.1 µM (active)
CC(C)(C)C(=O)Oc1ccc(S(=O)(=O)Nc2ccccc2C(=O)NCC(=O)O)cc1,outcome,[1],inactive
same,outcome,[2],inactive
NC(N)=NS(=O)(=O)c1ccc(N)cc1,outcome,[1],inactive
same,outcome,[2],inactive
CC(=O)N/N=C/c1ccc([N+](=O)[O-])o1,outcome,[1],inactive
same,outcome,[2],inactive
O=C(O)CCCC[C@@H]1SC[C@@H]2NC(=O)N[C@@H]21,outcome,[1],inactive
same,outcome,[2],inactive
N=C(N=C(N)N)N1CCOCC1,outcome,[1],inactive
same,outcome,[2],inactive
N=C(N)N1CCc2ccccc2C1,outcome,[1],inactive
same,outcome,[2],inactive
O=C(COCCOCCOCC(=O)Nc1c(I)cc(I)c(C(=O)O)c1I)Nc1c(I)cc(I)c(C(=O)O)c1I,outcome,[1],inactive
same,outcome,[2],inactive
CCC1(c2ccccc2)C(=O)N(COC)C(=O)N(COC)C1=O,max response,[3],-2.08%
same,outcome,[1],inactive
same,outcome,[2],inactive
O=C(NCC1CCCCN1)c1cc(OCC(F)(F)F)ccc1OCC(F)(F)F (configuration not stated),AC50,[1],39.8 µM (active)
same,AC50,[2],35.5 µM (active)
CC(C)(C)c1ccc(O)cc1,outcome,[4],inactive
same,max response,[5],-7.43%
same,max response,[6],3.38%
same,outcome,[1],inactive
same,outcome,[2],inactive
CCCC(=O)c1cc(O)c(O)cc1O,AC50,[2],10 µM (active)
CN(C)CCc1c[nH]c2cccc(OP(=O)(O)O)c12,max response,[3],13%
same,outcome,[1],inactive
COc1cccc(C(=O)CCN[C@@H](C)[C@H](O)c2ccccc2)c1,Potency,[3],31.6 µM (active)
same,outcome,[1],inactive
same,outcome,[2],inactive
Nc1nc(N)nc(NC2CC2)n1,outcome,[4],inactive
same,max response,[5],14.5%
same,max response,[3],-8.01%
same,max response,[6],-3.61%
same,outcome,[1],inactive
same,outcome,[2],inactive
Nc1ccccc1C(=O)O,outcome,[4],inactive
same,outcome,[7],inactive
same,max response,[5],1.19%
same,max response,[3],3.13%
same,max response,[6],2.79%
same,outcome,[1],inactive
COc1cc(CC(C)N)cc(OC)c1OC (configuration not stated),max response,[3],4.71%
same,outcome,[1],inactive
same,outcome,[2],inactive
CC(Cc1ccccc1)NCCn1cnc2c1c(=O)n(C)c(=O)n2C (configuration not stated),max response,[3],-2.49%
same,outcome,[1],inactive
same,outcome,[2],inactive
NCCc1ccc(O)cc1,outcome,[8],inactive
same,outcome,[4],inactive
same,outcome,[7],inactive
same,max response,[5],13.6%
same,outcome,[9],inactive
same,outcome,[10],inactive
same,max response,[3],-2.18% and 16.8%
same,max response,[6],-6.56%
same,outcome,[1],inactive
Clc1ccc2c(c1)Nc1ccccc1S2,outcome,[1],inactive
same,outcome,[2],inactive
CCN[C@@H](C)Cc1cccc(C(F)(F)F)c1,max response,[3],13.9%
same,outcome,[1],inactive
same,outcome,[2],inactive
